PubChem BioAssay (Tox21)
Results filed as inconclusive are left out. The source made the active and inactive calls. Unless noted, calls follow the shape of the dose curve; as a rule, active = well fitted curve in the direction sought with a large enough effect in the repeat runs; inconclusive = weak or mixed curves; inactive = no such curve, though single readings can be large; an effect the other way counts as inactive or inconclusive.

How the values were obtained:
[1] = qHTS assay for small molecule agonists of the p53 signaling pathway (AID 651631; calls by dose curve; also: nearly all actives have a fitted effect of over 15% in size); conditions: HCT-116 p53RE-bla reporter, beta-lactamase FRET ratio, 16 h; series mostly up to 73.3 µM
Method in brief: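 Read-out is beta-lactamase FRET fluorescence measured 2 h after substrate addition at room temperature, in HCT-116 cells with a p53 response element-driven reporter exposed to compounds for 16 h at 37 °C.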

[2] = qHTS assay for small molecules that induce genotoxicity in human embryonic kidney cells expressing luciferase-tagged ATAD5 (AID 651632); conditions: HEK293T ATAD5-luciferase induction, 16 h; series mostly up to 83.3 µM; also: nearly all actives have a fitted effect of over 15% in size
Method in brief: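 ATAD5-luc HEK293T, 2,000 cells/well; cpd or DMSO pin-transferred; 16 hr, 37C/5% CO2; Amplite 30 min RT; luminescence.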

[3] = qHTS assay for small molecule agonists of the p53 signaling pathway - cell viability (AID 651633; calls by dose curve; also: nearly all actives have a fitted effect of over 30% in size); conditions: p53RE-bla HCT-116 viability, ATP luminescence, 16 h; series mostly up to 83.3 µM
Method in brief: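 Viability counter-read: CellTiter-Glo luminescence (30 min, room temperature) in the same p53RE-bla plates. These plates had been exposed to compounds for 16 h at 37 C.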

[4] = qHTS assay for small molecule disruptors of the mitochondrial membrane potential (AID 720635); conditions: HepG2 mitochondrial membrane potential, Mito-MPS dye ratio; series mostly up to 83.2 µM
Method in brief: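 Mitochondrial membrane potential tracked with Mito-MPS dye, red aggregates (ex 540/em 590 nm) against green monomers (ex 490/em 535 nm). Compound treatment 1 hr at 37C, dye 30 min in HepG2.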

[5] = qHTS assay to test for compound auto fluorescence at 590 nm (red) in HepG2 cells (AID 720674); conditions: HepG2 autofluorescence, red 540/590 nm, 1 h; series mostly up to 46 µM
Method in brief: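 Red autofluorescence (Ex/Em 540/590 nm, Rose Bengal sodium equivalents) was measured in HepG2 cells, 2,000 per well in MEM plus 10% FBS, plated overnight at 37 C. Readings were taken 1 hr after adding 23 nL compound or DMSO, at 37 C and 5% CO2.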

[6] = qHTS assay to test for compound auto fluorescence at 535 nm (green) in HepG2 cells (AID 720675); conditions: green autofluorescence 485/535 nm, 1 h; series mostly up to 46 µM
[7] = qHTS assay to test for compound auto fluorescence at 460 nm (blue) in HEK293 cells (AID 720678); conditions: blue autofluorescence 405/460 nm; series mostly up to 46 µM
Method in brief: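 Blue-channel (Ex/Em 405/460 nm) intensity measured in HEK293 cultures after overnight compound exposure at 37C; signal expressed relative to triamterene. Cells plated 2,000 per well in 10% dialyzed FBS medium and allowed 4-5 hr to attach.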

[8] = qHTS assay to test for compound auto fluorescence at 590 nm (red) in HEK293 cells (AID 720679); conditions: red autofluorescence 540/590 nm; series mostly up to 46 µM
Method in brief: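 Red-channel autofluorescence (Ex/Em 540/590 nm; Rose Bengal sodium reference) was measured after overnight 37C, 5% CO2 exposure of attached HEK293 cells, 2,000 per well in medium with 10% dialyzed FBS.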

[9] = qHTS assay to test for compound auto fluorescence at 535 nm (green) in HEK293 cells (AID 720680); conditions: green autofluorescence 485/535 nm; series mostly up to 46 µM
[10] = qHTS assay to test for compound auto fluorescence at 460 nm (blue) in HEK293 cell free culture (AID 720681); conditions: cell-free medium, autofluorescence 405/460 nm (blue); series mostly up to 46 µM
Method in brief: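 Blue fluorescence (Ex 405/Em 460 nm, triamterene-equivalent) was read immediately after pin transfer of compound or DMSO into medium (DMEM, 10% FBS) without cells.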

[11] = qHTS assay to test for compound auto fluorescence at 535 nm (green) in HEK293 cell free culture (AID 720682); conditions: cell-free medium, green autofluorescence 485/535 nm; series mostly up to 46 µM
Method in brief: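 Fluorescein serves as the green reference fluorophore; each compound's intrinsic emission at 535 nm (excitation 485 nm) is reported as an equivalent amount of that dye, measured in serum-containing DMEM without cells.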

[12] = qHTS assay to test for compound auto fluorescence at 590 nm (red) in HEK293 cell free culture (AID 720683); conditions: cell-free medium autofluorescence, Ex540/Em590 red; series mostly up to 46 µM
Method in brief: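 Red-channel autofluorescence of compounds in culture medium (DMEM, 10% FBS), no cells, measured at 540/590 nm. Rose Bengal sodium is the reference fluorophore for equivalence.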

[13] = qHTS assay to test for compound auto fluorescence at 590 nm (red) in HepG2 cell free culture (AID 720684); conditions: cell-free medium autofluorescence, red 540/590 nm; series mostly up to 46 µM
Method in brief: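 Plate contents were MEM with 10% FBS plus test compound or DMSO, no cells. Fluorescence was recorded with 540 nm excitation and 590 nm emission.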

[14] = qHTS assay to test for compound auto fluorescence at 460 nm (blue) in HepG2 cell free culture (AID 720685); conditions: Cell-free culture medium, blue autofluorescence 405/460 nm; series mostly up to 46 µM
Method in brief: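 Compound (23 nL) or DMSO pinned into cell-free MEM with 10% FBS; blue fluorescence read at 405/460 nm excitation/emission, expressed as auto-fluorescence equivalency to triamterene.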

[15] = qHTS assay to test for compound auto fluorescence at 535 nm (green) in HepG2 cell free culture (AID 720686); conditions: Cell-free medium, green autofluorescence 485/535 nm; series mostly up to 46 µM
[16] = qHTS assay to test for compound auto fluorescence at 460 nm (blue) in HepG2 cells (AID 720687); conditions: autofluorescence 405/460 nm, 1 h; series mostly up to 46 µM
Method in brief: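 Blue-channel autofluorescence (Ex/Em 405/460 nm, triamterene-equivalent) was measured after 1 hr compound exposure at 37 C, 5% CO2. Cells were HepG2, plated overnight at 37 C in MEM plus 10% FBS.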

[17] = target: Glucocorticoid receptor (Homo sapiens) (UniProt P04150); assay: qHTS assay to identify small molecule agonists of the glucocorticoid receptor (GR) signaling pathway (AID 720691; active = well fitted activation curve with a large enough effect in the signal ratio in the repeat runs, not every such curve was filed as active; the % refers to the signal ratio); conditions: GR-bla HeLa, beta-lactamase reporter ratio, 18 h; series mostly up to 62.4 µM
Method in brief: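 Fluorescence intensity from LiveBLAzer B/G FRET substrate (2 h, room temperature) reports beta-lactamase expression driven by the glucocorticoid response element in GR-bla HeLa cells after 18 h compound exposure at 37 C.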

[18] = target: Glucocorticoid receptor (Homo sapiens) (UniProt P04150); assay: qHTS assay to identify small molecule antagonists of the glucocorticoid receptor (GR) signaling pathway (AID 720692; active = well fitted inhibition curve with a large enough effect in the signal ratio in the repeat runs, not every such curve was filed as active; the % refers to the signal ratio); conditions: GR-bla HeLa, beta-lactamase FRET ratio, dexamethasone-stimulated, 18 h; series mostly up to 58.5 µM
Method in brief: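 HeLa GR-bla cells; cmpd + dex 5 nM final, 18 h 37 C; LiveBLAzer B/G FRET substrate 2 h RT; fluorescence intensity read. Antagonist mode, qHTS.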

[19] = qHTS assay for small molecule disruptors of the mitochondrial membrane potential - cell viability (AID 720634; calls by dose curve;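 also: human HepG2 liver cancer cells; nearly all actives have a fitted effect of over 20% in size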); conditions: HepG2 viability, ATP luminescence (CellTiter-Glo), 1 h; series mostly up to 83.2 µM
Method in brief: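 Cells: HepG2, 2,000/well, attached overnight. Compound 1 hr, 37 C/5% CO2. +m-MPI dye, +CellTiter-Glo 30 min RT. Readout: luminescence (ATP).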

[20] = qHTS assay for small molecules that induce genotoxicity in human embryonic kidney cells expressing luciferase-tagged ATAD5 - cell viability (AID 651634; calls by dose curve; also: nearly all actives have a fitted effect of over 25% in size); conditions: HEK293T ATAD5-luc cells viability, CellTiter-Fluor, 15.5 h; series mostly up to 83.3 µM
Method in brief: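 Fluorescence from CellTiter-Fluor, reporting protease activity within live cells, served as the viability read-out. HEK293T cells carrying luciferase-tagged ATAD5 had been treated with compound for 15.5 hr at 37C.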

Measured: Potency

Chain of Glucocorticoid receptor (Homo sapiens) (P04150 whole entry, looked up): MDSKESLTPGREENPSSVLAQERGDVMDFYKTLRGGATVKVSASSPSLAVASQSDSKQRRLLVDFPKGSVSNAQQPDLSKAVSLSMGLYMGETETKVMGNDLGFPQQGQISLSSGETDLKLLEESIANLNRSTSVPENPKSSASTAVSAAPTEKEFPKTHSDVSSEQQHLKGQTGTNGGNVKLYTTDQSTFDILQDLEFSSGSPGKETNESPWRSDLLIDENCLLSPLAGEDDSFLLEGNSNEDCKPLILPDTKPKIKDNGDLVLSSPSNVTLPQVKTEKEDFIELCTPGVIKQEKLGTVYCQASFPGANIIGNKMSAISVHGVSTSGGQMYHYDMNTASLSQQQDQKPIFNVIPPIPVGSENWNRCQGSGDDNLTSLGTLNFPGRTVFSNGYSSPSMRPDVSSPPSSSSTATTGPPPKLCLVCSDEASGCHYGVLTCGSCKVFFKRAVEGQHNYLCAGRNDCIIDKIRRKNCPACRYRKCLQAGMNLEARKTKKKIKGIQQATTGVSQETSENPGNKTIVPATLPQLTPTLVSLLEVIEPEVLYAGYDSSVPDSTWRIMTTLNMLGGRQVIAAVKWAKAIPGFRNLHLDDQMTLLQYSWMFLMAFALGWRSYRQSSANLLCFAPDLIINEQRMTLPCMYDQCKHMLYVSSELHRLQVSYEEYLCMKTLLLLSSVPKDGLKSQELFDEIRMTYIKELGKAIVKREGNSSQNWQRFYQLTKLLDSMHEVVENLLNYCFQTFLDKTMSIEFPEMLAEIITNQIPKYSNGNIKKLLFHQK

COC(=O)c1c(Cl)c(Cl)c(C(=O)OC)c(Cl)c1Cl
inactive: [1] | [2] | [3] | [4] | [5] | [6] | [7] | [8] | [9] | [10] | [11] | [12] | [13] | [14] | [15] | [16] | [17] | [18]

CN1CCC(=C2c3ccccc3CC(=O)c3sccc32)CC1
inactive: [1] | [2] | [3] | [19] | [5] | [6] | [7] | [8] | [9] | [10] | [11] | [12] | [13] | [14] | [15] | [16] | [17] | [18]

CCOC(C)(C)C
inactive: [1] | [2] | [3] | [19] | [5] | [6] | [7] | [8] | [9] | [10] | [11] | [12] | [13] | [14] | [15] | [16]

CC(C)(O)C(=O)c1ccccc1
inactive: [2] | [3] | [20] | [19] | [4] | [5] | [6] | [7] | [8] | [9] | [10] | [11] | [12] | [13] | [14] | [15] | [16] | [17] | [18]

COC(=O)CC(C)=O
inactive: [2] | [3] | [20] | [19] | [4] | [5] | [6] | [7] | [8] | [9] | [10] | [11] | [12] | [13] | [14] | [15] | [16] | [17] | [18]

Brc1c(NC2=NCCN2)ccc2nccnc12
inactive: [1] | [3] | [20] | [19] | [5] | [6] | [7] | [8] | [9] | [10] | [11] | [12] | [13] | [14] | [15] | [16] | [17] | [18]

Cn1cc(S(C)=O)c(=O)c2ccc(F)cc21 (stereo not drawn)
inactive: [1] | [2] | [3] | [4] | [5] | [6] | [7] | [8] | [9] | [10] | [11] | [12] | [13] | [14] | [15] | [16] | [17] | [18]

C1CN(CCOCCN2CCOCC2)CCO1
inactive: [1] | [2] | [3] | [19] | [5] | [6] | [7] | [8] | [9] | [10] | [11] | [12] | [13] | [14] | [15] | [16] | [17] | [18]

Cc1ccc(Cl)cc1Cl
inactive: [1] | [2] | [3] | [19] | [5] | [6] | [7] | [8] | [9] | [10] | [11] | [12] | [13] | [14] | [15] | [16] | [17] | [18]

CC(=O)OCC(=O)[C@@]1(O)CC[C@H]2[C@@H]3CCC4=CC(=O)CC[C@]4(C)[C@H]3C(=O)C[C@@]21C
inactive: [2] | [3] | [20] | [19] | [5] | [6] | [7] | [8] | [9] | [10] | [11] | [12] | [13] | [14] | [15] | [16]

COc1ccc(CCN(C)CCCC(C#N)(c2cc(OC)c(OC)c(OC)c2)C(C)C)cc1OC (stereo not drawn)
inactive: [1] | [2] | [3] | [19] | [5] | [6] | [7] | [8] | [9] | [10] | [11] | [12] | [13] | [14] | [15] | [16] | [17] | [18]

NC(=O)c1ccc(N)cc1
inactive: [1] | [2] | [3] | [19] | [5] | [6] | [7] | [8] | [9] | [10] | [11] | [12] | [14] | [15] | [16] | [17] | [18]

N#Cc1ccc(C2CCCc3cncn32)cc1 (stereo not drawn)
inactive: [1] | [2] | [3] | [19] | [5] | [6] | [7] | [8] | [9] | [10] | [11] | [12] | [13] | [14] | [15] | [16] | [17] | [18]

CCn1nc(C(=O)O)c(=O)c2cc3c(cc21)OCO3
inactive: [1] | [2] | [3] | [19] | [5] | [6] | [7] | [8] | [9] | [10] | [11] | [12] | [14] | [15] | [16] | [17] | [18]
